Among the data in ChEMBL document CHEMBL1961873, “Compounds: GSK PKIS; Assays: Nanosyn kinase panel” (2012) are inhibition values, retold here.

For experiment [1], the target named is Sphingosine kinase 1 (Homo sapiens) (UniProt Q9NYA1). To be noted: at 1 µM.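 Note: mean SPHK1 inhibition value reported from the GSK PKIS kinase panel screen.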
Experiment [2] addresses T1, Sphingosine kinase 2 (Homo sapiens) (UniProt Q9NRA0).
T1 sequence (whole entry): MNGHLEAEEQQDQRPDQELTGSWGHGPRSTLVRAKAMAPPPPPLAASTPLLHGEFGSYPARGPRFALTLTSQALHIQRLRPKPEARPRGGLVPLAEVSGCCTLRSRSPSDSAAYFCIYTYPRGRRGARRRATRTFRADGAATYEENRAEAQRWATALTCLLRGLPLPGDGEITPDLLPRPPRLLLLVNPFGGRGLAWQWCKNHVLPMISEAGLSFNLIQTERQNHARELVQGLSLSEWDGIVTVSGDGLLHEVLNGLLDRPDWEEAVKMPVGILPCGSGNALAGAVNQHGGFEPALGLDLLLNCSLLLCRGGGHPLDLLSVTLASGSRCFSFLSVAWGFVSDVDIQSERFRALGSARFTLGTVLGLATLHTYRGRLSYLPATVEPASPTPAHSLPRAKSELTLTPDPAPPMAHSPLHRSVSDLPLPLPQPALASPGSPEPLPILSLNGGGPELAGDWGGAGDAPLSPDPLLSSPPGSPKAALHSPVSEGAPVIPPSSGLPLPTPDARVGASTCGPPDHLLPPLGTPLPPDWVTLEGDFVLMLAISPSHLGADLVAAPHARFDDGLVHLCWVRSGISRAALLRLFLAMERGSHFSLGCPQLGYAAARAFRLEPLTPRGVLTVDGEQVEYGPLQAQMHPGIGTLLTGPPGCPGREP
To be noted: at 0.1 µM.

The target of experiment [3] is T1, Sphingosine kinase 2 (Homo sapiens). To be noted: at 1 µM.
In experiment [4] the target is Casein kinase II subunit alpha (Homo sapiens) (UniProt P68400). Particulars: at 0.1 µM.
For experiment [5] the target is unchanged. To be noted: at 1 µM.
Experiment [6] has as its target T2, Inhibitor of nuclear factor kappa-B kinase subunit alpha (Homo sapiens) (UniProt O15111).
T2 sequence (whole entry): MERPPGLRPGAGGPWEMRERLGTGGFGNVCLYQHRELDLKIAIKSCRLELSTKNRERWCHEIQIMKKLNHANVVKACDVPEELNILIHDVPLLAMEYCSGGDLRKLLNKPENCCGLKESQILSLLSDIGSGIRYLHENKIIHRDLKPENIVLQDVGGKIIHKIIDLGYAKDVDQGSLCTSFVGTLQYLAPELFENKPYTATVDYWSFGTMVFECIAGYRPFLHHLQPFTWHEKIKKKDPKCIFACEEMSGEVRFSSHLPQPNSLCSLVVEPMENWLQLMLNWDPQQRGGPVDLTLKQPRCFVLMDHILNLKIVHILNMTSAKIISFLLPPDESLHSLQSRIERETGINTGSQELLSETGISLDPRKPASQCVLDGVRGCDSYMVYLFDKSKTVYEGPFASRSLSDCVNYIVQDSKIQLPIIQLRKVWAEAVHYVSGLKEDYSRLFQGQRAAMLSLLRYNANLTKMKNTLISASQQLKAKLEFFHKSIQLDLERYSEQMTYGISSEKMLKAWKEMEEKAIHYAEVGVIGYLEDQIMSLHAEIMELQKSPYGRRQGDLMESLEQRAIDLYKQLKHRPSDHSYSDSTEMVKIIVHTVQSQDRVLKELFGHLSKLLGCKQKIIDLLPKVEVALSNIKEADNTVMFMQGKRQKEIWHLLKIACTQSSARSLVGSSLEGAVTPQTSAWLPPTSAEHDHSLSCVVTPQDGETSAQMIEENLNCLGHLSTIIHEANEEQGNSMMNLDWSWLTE
Particulars: at 0.1 µM.

For experiment [7], the target named is T2, Inhibitor of nuclear factor kappa-B kinase subunit alpha (Homo sapiens). Particulars: at 1 µM.
Experiment [8] has as its target T3, Inhibitor of nuclear factor kappa-B kinase subunit beta (Homo sapiens) (UniProt O14920).
T3 sequence (whole entry): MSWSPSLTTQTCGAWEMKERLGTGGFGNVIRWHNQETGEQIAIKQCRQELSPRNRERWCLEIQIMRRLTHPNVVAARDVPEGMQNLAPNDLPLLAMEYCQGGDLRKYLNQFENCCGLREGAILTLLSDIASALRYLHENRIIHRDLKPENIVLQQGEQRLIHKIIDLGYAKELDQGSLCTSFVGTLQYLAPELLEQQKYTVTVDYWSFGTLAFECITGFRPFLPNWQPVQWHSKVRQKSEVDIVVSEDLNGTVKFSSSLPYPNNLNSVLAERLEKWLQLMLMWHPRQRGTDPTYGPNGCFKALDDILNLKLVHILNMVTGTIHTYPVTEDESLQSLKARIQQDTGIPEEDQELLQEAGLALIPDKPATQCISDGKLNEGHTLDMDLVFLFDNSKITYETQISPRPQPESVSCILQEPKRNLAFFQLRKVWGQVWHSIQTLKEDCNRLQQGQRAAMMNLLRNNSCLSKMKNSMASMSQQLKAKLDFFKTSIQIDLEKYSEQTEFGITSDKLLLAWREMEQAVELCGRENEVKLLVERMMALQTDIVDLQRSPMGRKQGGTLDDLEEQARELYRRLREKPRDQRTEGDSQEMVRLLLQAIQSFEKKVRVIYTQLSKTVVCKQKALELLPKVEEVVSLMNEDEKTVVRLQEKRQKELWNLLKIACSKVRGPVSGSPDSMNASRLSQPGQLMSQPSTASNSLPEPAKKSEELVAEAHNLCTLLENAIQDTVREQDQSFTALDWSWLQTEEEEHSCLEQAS
Particulars: at 0.1 µM.

The target of experiment [9] is T3, Inhibitor of nuclear factor kappa-B kinase subunit beta (Homo sapiens). Particulars: at 1 µM.
For experiment [10], the target named is T4, Inhibitor of nuclear factor kappa-B kinase subunit epsilon (Homo sapiens) (UniProt Q14164).
T4 sequence (whole entry): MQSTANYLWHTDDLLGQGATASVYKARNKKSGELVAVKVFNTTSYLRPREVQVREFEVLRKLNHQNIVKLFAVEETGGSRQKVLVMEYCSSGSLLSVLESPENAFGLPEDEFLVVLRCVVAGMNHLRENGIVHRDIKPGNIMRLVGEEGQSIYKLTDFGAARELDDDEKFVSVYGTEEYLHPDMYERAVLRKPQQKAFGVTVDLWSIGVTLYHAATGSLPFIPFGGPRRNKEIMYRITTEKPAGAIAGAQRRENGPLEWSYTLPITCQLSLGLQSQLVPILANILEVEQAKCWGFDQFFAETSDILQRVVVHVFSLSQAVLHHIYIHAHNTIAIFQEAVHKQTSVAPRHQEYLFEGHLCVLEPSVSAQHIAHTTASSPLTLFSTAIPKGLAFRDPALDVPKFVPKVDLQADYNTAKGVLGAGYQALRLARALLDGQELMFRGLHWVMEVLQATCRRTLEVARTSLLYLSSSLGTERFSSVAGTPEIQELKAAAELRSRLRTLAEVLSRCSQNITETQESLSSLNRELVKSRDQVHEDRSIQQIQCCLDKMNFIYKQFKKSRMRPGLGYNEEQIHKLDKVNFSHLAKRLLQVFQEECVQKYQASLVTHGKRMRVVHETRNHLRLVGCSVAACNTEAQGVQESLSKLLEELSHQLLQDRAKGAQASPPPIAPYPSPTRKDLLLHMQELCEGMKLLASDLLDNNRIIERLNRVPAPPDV
Particulars: at 0.1 µM.

Experiment [11] concerns the target T4, Inhibitor of nuclear factor kappa-B kinase subunit epsilon (Homo sapiens). To be noted: at 1 µM.
The target of experiment [12] is T5, Serine/threonine-protein kinase Nek1 (Homo sapiens) (UniProt Q96PY6).
T5 sequence (whole entry): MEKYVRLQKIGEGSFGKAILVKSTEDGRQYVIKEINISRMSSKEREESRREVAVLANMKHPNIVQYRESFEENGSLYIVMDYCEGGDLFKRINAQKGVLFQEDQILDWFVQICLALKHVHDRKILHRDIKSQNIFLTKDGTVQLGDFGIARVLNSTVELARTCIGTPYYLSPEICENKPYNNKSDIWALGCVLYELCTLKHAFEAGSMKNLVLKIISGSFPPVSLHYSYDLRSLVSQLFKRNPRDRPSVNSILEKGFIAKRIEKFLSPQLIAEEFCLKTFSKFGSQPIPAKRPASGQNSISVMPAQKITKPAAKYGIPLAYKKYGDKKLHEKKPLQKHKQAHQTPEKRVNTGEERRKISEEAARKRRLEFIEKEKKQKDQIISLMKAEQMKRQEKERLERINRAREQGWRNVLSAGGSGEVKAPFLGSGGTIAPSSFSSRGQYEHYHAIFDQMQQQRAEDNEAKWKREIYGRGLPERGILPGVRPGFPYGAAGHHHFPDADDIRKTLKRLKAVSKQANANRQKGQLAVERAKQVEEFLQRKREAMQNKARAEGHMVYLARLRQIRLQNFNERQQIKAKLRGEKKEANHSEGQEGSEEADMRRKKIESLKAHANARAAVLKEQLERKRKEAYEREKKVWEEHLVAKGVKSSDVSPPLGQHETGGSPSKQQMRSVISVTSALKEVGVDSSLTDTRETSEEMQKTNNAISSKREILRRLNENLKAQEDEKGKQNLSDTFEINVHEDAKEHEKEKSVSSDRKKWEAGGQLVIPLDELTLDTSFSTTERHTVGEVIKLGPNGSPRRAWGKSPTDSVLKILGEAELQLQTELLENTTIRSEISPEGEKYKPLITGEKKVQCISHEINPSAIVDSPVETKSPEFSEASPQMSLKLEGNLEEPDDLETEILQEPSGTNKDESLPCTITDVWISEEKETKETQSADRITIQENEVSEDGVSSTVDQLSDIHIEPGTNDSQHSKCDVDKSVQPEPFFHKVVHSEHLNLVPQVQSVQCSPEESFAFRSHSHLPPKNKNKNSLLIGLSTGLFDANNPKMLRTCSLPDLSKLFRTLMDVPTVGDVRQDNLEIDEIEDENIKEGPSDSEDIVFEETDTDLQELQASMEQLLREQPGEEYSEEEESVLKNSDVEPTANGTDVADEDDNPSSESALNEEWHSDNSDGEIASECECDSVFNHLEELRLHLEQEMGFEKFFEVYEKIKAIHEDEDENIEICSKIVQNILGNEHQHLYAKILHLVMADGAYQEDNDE
Particulars: at 0.1 µM.

In experiment [13] the target is T5, Serine/threonine-protein kinase Nek1 (Homo sapiens). Particulars: at 1 µM.
In experiment [14] the target is T6, Serine/threonine-protein kinase Nek2 (Homo sapiens) (UniProt P51955).
T6 sequence (whole entry): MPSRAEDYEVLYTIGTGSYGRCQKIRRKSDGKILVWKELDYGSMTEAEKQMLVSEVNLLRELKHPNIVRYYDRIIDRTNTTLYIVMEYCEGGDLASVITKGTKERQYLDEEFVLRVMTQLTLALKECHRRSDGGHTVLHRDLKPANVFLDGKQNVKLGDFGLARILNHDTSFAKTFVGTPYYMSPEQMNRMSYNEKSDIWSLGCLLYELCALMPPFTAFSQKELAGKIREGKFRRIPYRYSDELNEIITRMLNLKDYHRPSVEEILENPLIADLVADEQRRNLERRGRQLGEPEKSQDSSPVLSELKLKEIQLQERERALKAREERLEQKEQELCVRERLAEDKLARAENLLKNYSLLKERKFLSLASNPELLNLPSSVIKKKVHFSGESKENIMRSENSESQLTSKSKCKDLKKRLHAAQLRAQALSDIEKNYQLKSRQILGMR
To be noted: at 0.1 µM.

Experiment [15] addresses T6, Serine/threonine-protein kinase Nek2 (Homo sapiens). Particulars: at 1 µM.
Experiment [16] deals with Serine/threonine-protein kinase Nek6 (Homo sapiens) (UniProt Q9HC98). To be noted: at 0.1 µM.
The target is the same in experiment [17]. Particulars: at 1 µM.
The target of experiment [18] is Serine/threonine-protein kinase Nek7 (Homo sapiens) (UniProt Q8TDX7). Particulars: at 0.1 µM.
For experiment [19] the target is unchanged. Particulars: at 1 µM.
Experiment [20] addresses T7, Serine/threonine-protein kinase Nek9 (Homo sapiens) (UniProt Q8TD19).
T7 sequence (whole entry): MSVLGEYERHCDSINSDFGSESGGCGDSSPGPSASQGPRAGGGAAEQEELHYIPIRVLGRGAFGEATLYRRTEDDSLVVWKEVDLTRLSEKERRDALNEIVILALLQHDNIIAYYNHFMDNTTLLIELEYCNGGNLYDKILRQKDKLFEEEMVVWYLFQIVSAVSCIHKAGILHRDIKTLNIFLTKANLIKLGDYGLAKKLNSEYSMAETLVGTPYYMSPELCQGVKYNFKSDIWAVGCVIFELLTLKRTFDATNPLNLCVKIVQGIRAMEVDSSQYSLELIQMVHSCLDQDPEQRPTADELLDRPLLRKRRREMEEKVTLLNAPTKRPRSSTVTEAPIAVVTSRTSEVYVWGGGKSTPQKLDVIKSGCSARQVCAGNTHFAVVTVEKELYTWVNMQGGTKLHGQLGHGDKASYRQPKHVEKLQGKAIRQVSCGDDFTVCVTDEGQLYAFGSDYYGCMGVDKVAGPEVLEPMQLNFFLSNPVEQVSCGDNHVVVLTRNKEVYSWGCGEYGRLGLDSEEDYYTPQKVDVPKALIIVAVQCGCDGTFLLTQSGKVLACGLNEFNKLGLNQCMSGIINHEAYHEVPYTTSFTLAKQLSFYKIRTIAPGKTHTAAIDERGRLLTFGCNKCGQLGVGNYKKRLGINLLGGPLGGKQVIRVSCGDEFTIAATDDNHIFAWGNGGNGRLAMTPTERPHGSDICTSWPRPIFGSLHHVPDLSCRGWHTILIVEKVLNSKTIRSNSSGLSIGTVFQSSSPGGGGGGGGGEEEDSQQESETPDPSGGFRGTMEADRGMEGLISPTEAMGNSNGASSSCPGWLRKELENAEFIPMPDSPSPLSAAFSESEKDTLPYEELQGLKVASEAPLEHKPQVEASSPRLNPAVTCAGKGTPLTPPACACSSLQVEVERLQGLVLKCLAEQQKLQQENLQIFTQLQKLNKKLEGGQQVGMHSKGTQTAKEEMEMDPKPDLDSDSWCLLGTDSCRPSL
Particulars: at 0.1 µM.

Chain of Serine/threonine-protein kinase Nek7 (Homo sapiens) (Q8TDX7 whole entry, looked up): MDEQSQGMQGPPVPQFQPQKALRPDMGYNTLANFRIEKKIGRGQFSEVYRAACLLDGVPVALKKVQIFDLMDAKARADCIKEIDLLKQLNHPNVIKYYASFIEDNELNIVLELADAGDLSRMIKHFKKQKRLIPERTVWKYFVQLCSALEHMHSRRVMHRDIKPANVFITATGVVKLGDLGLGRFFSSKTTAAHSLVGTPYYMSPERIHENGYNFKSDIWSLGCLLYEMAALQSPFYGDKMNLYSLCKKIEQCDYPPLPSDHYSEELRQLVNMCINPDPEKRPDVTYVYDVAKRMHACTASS
Chain of Casein kinase II subunit alpha (Homo sapiens) (P68400 whole entry, looked up): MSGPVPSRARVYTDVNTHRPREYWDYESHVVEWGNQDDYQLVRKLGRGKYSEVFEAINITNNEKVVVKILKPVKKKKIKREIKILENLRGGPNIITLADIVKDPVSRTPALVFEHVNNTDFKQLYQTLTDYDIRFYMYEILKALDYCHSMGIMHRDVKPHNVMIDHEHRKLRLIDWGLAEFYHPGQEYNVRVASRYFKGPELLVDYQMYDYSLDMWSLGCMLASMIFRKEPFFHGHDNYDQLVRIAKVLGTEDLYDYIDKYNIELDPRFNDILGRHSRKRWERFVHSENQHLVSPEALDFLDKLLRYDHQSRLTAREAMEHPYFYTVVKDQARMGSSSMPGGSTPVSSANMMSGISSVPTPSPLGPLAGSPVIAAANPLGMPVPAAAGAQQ
Chain of Serine/threonine-protein kinase Nek6 (Homo sapiens) (Q9HC98 whole entry): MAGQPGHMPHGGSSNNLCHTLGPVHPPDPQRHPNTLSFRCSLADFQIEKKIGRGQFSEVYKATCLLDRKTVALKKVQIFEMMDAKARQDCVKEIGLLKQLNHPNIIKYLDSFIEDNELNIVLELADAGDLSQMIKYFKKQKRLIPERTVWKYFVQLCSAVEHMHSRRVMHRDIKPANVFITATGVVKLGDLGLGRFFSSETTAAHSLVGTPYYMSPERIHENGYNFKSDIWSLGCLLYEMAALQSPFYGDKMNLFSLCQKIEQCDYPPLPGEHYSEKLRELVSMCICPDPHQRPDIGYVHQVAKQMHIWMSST
Chain of Sphingosine kinase 1 (Homo sapiens) (Q9NYA1 whole entry): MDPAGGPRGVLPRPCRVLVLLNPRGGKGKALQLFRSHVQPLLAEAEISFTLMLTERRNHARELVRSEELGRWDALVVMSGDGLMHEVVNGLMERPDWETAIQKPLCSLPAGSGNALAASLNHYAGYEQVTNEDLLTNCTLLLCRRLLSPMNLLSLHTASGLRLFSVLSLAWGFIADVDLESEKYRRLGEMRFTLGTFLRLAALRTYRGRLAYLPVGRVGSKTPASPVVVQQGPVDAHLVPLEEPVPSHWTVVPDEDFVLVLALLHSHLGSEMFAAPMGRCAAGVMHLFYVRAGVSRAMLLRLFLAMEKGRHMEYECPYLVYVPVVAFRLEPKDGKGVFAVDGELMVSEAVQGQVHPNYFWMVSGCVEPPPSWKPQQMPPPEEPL

Consider `CCc1nn2ncccc2c1-c1ccnc(NC2CC2)n1`, for which the inhibition in [1] was found to be 0.9%; in experiment [2] it was 0%; in experiment [3] it was 0.3%; in experiment [4], 1.46%; in experiment [5], 4.59%; in [6] it was 3.61%. In addition, the inhibition is 6.96% in [7]; 4.78% in experiment [8]; 3.76% in experiment [9]; 4.47% in [10]; 6.61% in [11]; 3.1% in experiment [12]. Also, the inhibition was found to be 4.93% in experiment [13]; 3.32% in experiment [14]; 3.36% in [15]; 2.16% in experiment [16]; 3.98% in [17]; 1.99% in experiment [18]. Moreover, the inhibition came out at 3.9% in [19] and 2.26% in [20].

For orientation: inhibition means the percentage by which the read-out fell short of the control. A high value points to a response far below the control.
